Results filed as inconclusive are left out. Calls of active or inactive are those of the source. How the source made its calls, unless noted: active means hit-call score of the fitted dose curve at least 0.9, where 1 is the maximum; inactive means score below 0.9.
What was measured:
[1] = biological target: human Vitamin D Receptor (VDR), VDR (gene 7421) (UniProt P11473); assay: ATG_VDR_TRANS: Attagene TRANS-FACTORIAL HepG2 Assay for human Vitamin D Receptor (VDR) (AID 2283022; active means hit-call score of the fitted dose curve at least 0.9, where 1 is the maximum)
human Vitamin D Receptor (VDR), VDR (gene 7421), sequence (P11473 whole entry, looked up, the tested form may be a part): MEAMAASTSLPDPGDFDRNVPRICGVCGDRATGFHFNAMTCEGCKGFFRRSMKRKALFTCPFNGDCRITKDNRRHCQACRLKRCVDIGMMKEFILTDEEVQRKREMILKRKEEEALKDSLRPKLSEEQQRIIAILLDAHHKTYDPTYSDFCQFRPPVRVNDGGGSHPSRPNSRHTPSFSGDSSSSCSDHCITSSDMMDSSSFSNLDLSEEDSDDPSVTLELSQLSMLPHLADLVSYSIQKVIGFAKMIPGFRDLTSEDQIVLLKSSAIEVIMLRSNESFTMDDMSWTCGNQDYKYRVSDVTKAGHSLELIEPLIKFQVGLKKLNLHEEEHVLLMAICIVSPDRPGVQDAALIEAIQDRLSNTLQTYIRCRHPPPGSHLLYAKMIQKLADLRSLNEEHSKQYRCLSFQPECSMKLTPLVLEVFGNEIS
Outline: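 HepG2 cells were transiently transfected with multiple GAL4-UAS reporter units, so signal reflects exogenous chimeric receptor-Gal4 activity. After 24 h compound exposure, reporter mRNA was measured by RT-PCR, fluorescent labelling and capillary electrophoresis, fitted for gain of signal versus DMSO.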

[2] = read-out: Monokine induced gamma interferon (MIG), CXCL9 (gene 4283); assay: BSK_3C_MIG: BioMAP Diversity Plus: 3C Assay for Monokine induced gamma interferon (MIG) Biomarker Activity (AID 2283021); conditions: primary human endothelial cells (HUVEC); actives raise or lower the signal
Outline: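 After 24 h of treatment, human umbilical vein endothelial cultures (3C system) had their MIG biomarker level determined by ELISA, with DMSO serving as negative control.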

[3] = BSK_3C_SRB: Viability Assessment in the BioMAP Diversity Plus: 3C Assay (AID 2283023); conditions: primary human endothelial cells (HUVEC);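 further: fitted both ways against DMSO so a hit may be signal rise or drop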
Outline: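 Primary human umbilical vein endothelial cells in the 3C system were read 24 h after compound dosing. Total protein was stained with 0.1% sulforhodamine B after 10% TCA fixation and read at 560 nm, with bidirectional fitting against DMSO as baseline.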

[4] = read-out: Matrix Metallopeptidase 1 (MMP1), MMP1 (gene 4312); assay: BSK_BE3C_MMP1: BioMAP Diversity Plus: BE3C Assay for Matrix Metallopeptidase 1 (MMP1) Biomarker Activity (AID 2283024); conditions: primary human bronchial epithelial cells; actives raise or lower the signal
Outline: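 Dose cells, wait 24 h, run MMP1 ELISA; cells are human bronchial epithelial primaries. Both increases and decreases relative to DMSO counted.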

[5] = BSK_3C_Vis: BioMAP Diversity Plus: 3C Assay for Morphology Visualization (AID 2283025); conditions: primary human endothelial cells (HUVEC);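 further: fitted both ways so gain or loss versus DMSO counts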
Outline: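 Endothelial cells from human umbilical vein were treated with test chemicals for 24 h and inspected by light microscopy for changes in cell conformation.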

[6] = read-out: Pselectin, SELP (gene 6403); assay: BSK_4H_Pselectin: BioMAP Diversity Plus: 4H Assay for Pselectin Biomarker Activity (AID 2283026); conditions: primary human endothelial cells (HUVEC); actives raise or lower the signal
Outline: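 Human vascular endothelium from umbilical vein; P-selectin measured by ELISA at 24 h post-dose, with cytotoxicity checked by sulforhodamine B total-protein staining in parallel cultures (0.1% SRB after 10% TCA fixation, read at 560 nm).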

[7] = BSK_4H_SRB: Viability Assessment in the BioMAP Diversity Plus: 4H Assay (AID 2283027); conditions: primary human endothelial cells (HUVEC);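 further: cells exposed to compound for 24 h before staining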
Outline: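 Human umbilical vein endothelial cells, 24 h after chemical dosing; total protein measured by 0.1% sulforhodamine B staining after 10% TCA fixation, read at 560 nm. Bidirectional fitting against DMSO.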

[8] = BSK_BE3C_SRB: Viability Assessment in the BioMAP Diversity Plus: BE3C Assay (AID 2283028); conditions: primary human bronchial epithelial cells
Outline: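 Human primary bronchial epithelial cells were exposed to test chemicals for 24 h. Total protein in parallel cultures was then measured by staining with 0.1% sulforhodamine B after 10% TCA fixation, with absorbance read at 560 nm. Activity was fitted bidirectionally against DMSO.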

[9] = read-out: Thrombomodulin, THBD (gene 7056); assay: BSK_3C_Thrombomodulin: BioMAP Diversity Plus: 3C Assay for Thrombomodulin Biomarker Activity (AID 2283029); conditions: primary human endothelial cells (HUVEC); actives raise or lower the signal
Outline: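 Thrombomodulin ELISA, human primary HUVEC, 24 h post-dose; data fitted in both directions relative to DMSO.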

[10] = read-out: Urokinase-type plasminogen activator receptor (uPAR), PLAUR (gene 5329); assay: BSK_4H_uPAR: BioMAP Diversity Plus: 4H Assay for Urokinase-type plasminogen activator receptor (uPAR) Biomarker Activity (AID 2283030); conditions: primary human endothelial cells (HUVEC); actives raise or lower the signal
Outline: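 Primary human umbilical vein endothelial cells were exposed to chemical for 24 h before cell-surface uPAR was quantified by ELISA. Activity was fitted bidirectionally against the DMSO negative control baseline.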

Measured: outcome

CC(C)=CCC[C@](C)(O)[C@@H]1CC=C(C)CC1
inactive: [1]

CC(=O)C=CC1=C(C)CCCC1(C)C
inactive: [1]

c1ccc2c(c1)c1cccc3ccc4cccc2c4c31
not listed: [1]
inactive: all other assays above

COC(=O)Cc1cccc2ccccc12
inactive: [1]

NCCNCCN
not listed: [1] | [5]
inactive: all other assays above

OC1OC[C@@H](O)[C@H](O)[C@H]1O (stereo partly specified)
not listed: [1] | [5]
inactive: all other assays above

CC(C=O)Cc1ccc(C(C)C)cc1 (stereo unspecified)
inactive: [1]

CC(=O)OCCC(C)CC(C)(C)C (stereo unspecified)
not listed: [1] | [5]
inactive: all other assays above

Nc1ccc(S(=O)(=O)O)c(N)c1
inactive: [1]

CC(=O)C(C)=O
inactive: [1]

CCCc1c(OCCCOc2ccc(OCC(=O)O)cc2)ccc(C(C)=O)c1O
inactive: [1]

CCc1c(C)cc(N)c(CC)c1N
not listed: [1]
inactive: all other assays above

C=CCOC(=O)CCC1CCCCC1
not listed: [1] | [5]
inactive: all other assays above

O=C(OCc1ccccc1)C(=O)OCc1ccccc1
inactive: [1]

C[C@H]1C[C@@H]2[C@H]([C@@H](O)C[C@@]3(C)[C@H]2CC[C@]3(O)C(=O)CO)[C@@]2(C)C=CC(=O)C=C12
not listed: [1] | [5]
inactive: all other assays above

From PubChem BioAssay (EPA / NIEHS)
